Reference: PubChem BioAssay (Tox21)
Results filed as inconclusive are left out. A call without a number means that no potency is given here. Active and inactive are the calls of the source. Unless noted, calls come from the whole dose curve; as a rule, active = well fitted cell-killing curve with a large enough effect in the repeat runs; inconclusive = weak or mixed curves, or effect the other way; inactive = no such curve, though single readings can be large or run the other way.

target: Progesterone receptor (Homo sapiens) (UniProt P06401); test: qHTS assay to identify small molecule antagonists of the progesterone receptor (PR) signaling pathway (AID 1346795; active = well fitted inhibition curve with a large enough effect in the signal ratio in the repeat runs, not every such curve was filed as active; the % refers to the signal ratio; note: potency is the fitted concentration of half-maximal effect); conditions: PR-UAS-bla HEK293T, beta-lactamase FRET ratio, 16 h; series mostly up to 92.4 µM
Procedure, shortened: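 Screening used a GripTite HEK293T line with PR-responsive UAS-beta-lactamase. Cells were challenged with compound in the presence of 1 nM R5020 final for 16 hr at 37C; B/G FRET substrate, 2 hr room temperature, fluorescence.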

Chain of Progesterone receptor (Homo sapiens) (P06401 whole entry, looked up): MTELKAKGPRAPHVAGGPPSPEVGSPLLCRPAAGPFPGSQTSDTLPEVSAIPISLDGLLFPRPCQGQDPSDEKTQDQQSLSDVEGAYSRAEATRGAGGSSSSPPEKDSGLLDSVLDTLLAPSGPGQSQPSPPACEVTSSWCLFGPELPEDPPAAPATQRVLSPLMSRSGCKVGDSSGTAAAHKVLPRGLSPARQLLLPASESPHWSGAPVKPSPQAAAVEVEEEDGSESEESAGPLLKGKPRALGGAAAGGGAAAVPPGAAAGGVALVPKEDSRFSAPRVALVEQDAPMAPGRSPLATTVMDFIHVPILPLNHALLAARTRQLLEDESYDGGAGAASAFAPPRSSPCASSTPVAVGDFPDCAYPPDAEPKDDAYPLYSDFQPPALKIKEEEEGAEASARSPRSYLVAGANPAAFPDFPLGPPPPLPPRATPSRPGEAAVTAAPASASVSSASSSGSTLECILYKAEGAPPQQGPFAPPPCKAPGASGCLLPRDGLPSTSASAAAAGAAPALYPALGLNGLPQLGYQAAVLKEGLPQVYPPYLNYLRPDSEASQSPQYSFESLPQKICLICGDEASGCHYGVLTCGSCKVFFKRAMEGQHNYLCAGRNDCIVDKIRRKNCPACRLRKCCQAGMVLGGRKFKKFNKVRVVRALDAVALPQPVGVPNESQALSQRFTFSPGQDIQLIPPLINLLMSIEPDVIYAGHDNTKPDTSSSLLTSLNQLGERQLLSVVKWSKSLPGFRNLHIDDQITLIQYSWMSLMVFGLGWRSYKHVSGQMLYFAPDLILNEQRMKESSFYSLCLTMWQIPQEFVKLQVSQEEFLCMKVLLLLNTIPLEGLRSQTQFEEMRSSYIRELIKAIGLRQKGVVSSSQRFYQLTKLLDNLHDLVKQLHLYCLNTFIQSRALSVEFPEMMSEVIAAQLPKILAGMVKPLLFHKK

SMILES	Potency
CN1CCN(C2=Nc3cc(F)ccc3Cc3ccccc32)CC1	18.8 µM (active)
NC(=O)Cc1cccc(C(=O)c2ccccc2)c1N	inactive
CCc1cc(Cl)c(OC)c(C(=O)NC[C@@H]2CCCN2CC)c1O	inactive
OCc1ccccc1O	inactive
CC1(O)CSC(C)(O)CS1 (configuration not stated)	inactive
CC(=O)OC(C)OC(C)=O	inactive
CCC/C=C/CO	inactive
C/C(=N\O)[C@@H](C)NCC(C)(C)CN[C@H](C)/C(C)=N/O	inactive
COc1cc2c(cc1N)oc1ccccc12	44.2 µM (active)
O=C1CCCCCCCCCCC(=O)OCCO1	inactive
CCOC(=O)NCCC[Si](OCC)(OCC)OCC	inactive
Cn1cnc2c(F)c(Nc3ccc(Br)cc3Cl)c(C(=O)NOCCO)cc21	inactive
CCc1nnc(NS(=O)(=O)c2ccc(N)cc2)s1	inactive
NCCCN1CCN(CCCN)CC1	inactive
COC(=O)c1ccc(OC)cc1	inactive
NC(=O)NS(=O)(=O)c1ccc(Cl)cc1	inactive
CCOC(=O)c1cc(=O)c2c(OCC(COc3cccc4oc(C(=O)OCC)cc(=O)c34)OC(=O)[C@@H](N)CCCCN)cccc2o1	inactive
CCN(CCCc1ccccc1)CCCc1ccccc1	inactive
CC(C)=CCC[C@](C)(O)[C@@H]1CC=C(C)CC1	inactive
O=CCCc1ccccc1	inactive
C=C(C)C(=O)OCCOP(=O)(O)O	inactive
Cc1ccc([N+](=O)[O-])c(N)c1	59.6 µM (active)
CC(C)NC[C@@H](O)COc1cccc2ccccc12	inactive
O=C(O[C@@H](C(=O)O)[C@@H](OC(=O)c1ccccc1)C(=O)O)c1ccccc1	inactive
FC(F)(F)C(Cl)(Cl)Cl	inactive
COc1ccc(S(=O)(=O)Nc2nnc(CC(C)C)s2)cc1	inactive
Cc1ccc([N+](=O)[O-])cc1Cl	inactive
CCCCc1ccc2nc(NC(=O)OC)[nH]c2c1	4.22 µM (active)

tested on: not listed separately; test: qHTS assay to identify small molecule antagonists of the progesterone receptor (PR) signaling pathway - cell viability counter screen (AID 1346798); conditions: PR-UAS-bla HEK293T viability, CellTiter-Glo luminescence, 16 h; series mostly up to 42.5 µM; note: nearly all actives have a fitted effect of over 50% in size
Procedure, shortened: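 Measures cytotoxicity in parallel with the PR antagonist reporter read: HEK293T PR-UAS-bla cells get compound and R5020 for 16 hr, and remaining viable cells are quantified by CellTiter-Glo luminescence.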

SMILES	Potency
NC(=O)Cc1cccc(C(=O)c2ccccc2)c1N	inactive
CCc1cc(Cl)c(OC)c(C(=O)NC[C@@H]2CCCN2CC)c1O	inactive
CC1(O)CSC(C)(O)CS1 (configuration not stated)	inactive
O=C(O)[C@@H](O)[C@H](O)[C@H](O)[C@@H](O)C(=O)O	inactive
CCC/C=C/CO	inactive
COc1cc2c(cc1N)oc1ccccc12	inactive
CC(CNC1CCCCC1)OC(=O)c1ccccc1 (configuration not stated)	inactive
Cc1onc(-c2ccccc2)c1C(=O)Cl	inactive
C=CCCC=C	inactive
OCc1c2ccccc2cc2ccccc12	inactive
O=C(C(Cl)Cl)N1CCOC12CCCCC2	inactive
Cn1cnc2c(F)c(Nc3ccc(Br)cc3Cl)c(C(=O)NOCCO)cc21	inactive
CCc1nnc(NS(=O)(=O)c2ccc(N)cc2)s1	inactive
CN1CCN(c2c(F)cc3c(=O)c(C(=O)O)cn(CCF)c3c2F)CC1	inactive
NC(=O)NS(=O)(=O)c1ccc(Cl)cc1	inactive
C[C@]12C(=O)OC(=O)[C@H]1[C@H]1C=C[C@@H]2C1	inactive
CCOC(=O)C1CC(=O)C(=C(O)C2CC2)C(=O)C1 (configuration not stated)	inactive
Cc1ccc([N+](=O)[O-])cc1Cl	inactive
Cc1cc(NS(=O)(=O)c2ccc(N)cc2)nc(C)n1	inactive
